Chronic BCR inh – qHTS Assay to Find Inhibitors of Chronic Active B-Cell Receptor Signaling. 340,000 tested, 0.05% active. Potency, µM (titrated, usually from 46.1 µM), without a hit: at the top dose activity change, negative = inhibition, actives largely listed as inhibitors. ABC-DLBCL IkBa-CBG/CBR reporter, luminescence ratio, 4 h. AID 493014, 2011; active = well fitted inhibition curve with a large enough effect in the signal ratio, with a control signal flat, not every such curve was filed as active; inconclusive = small, poorly fitted or top-dose-only effect, or effect the other way, or a change in a side signal; the % refers to the signal ratio;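 note: potency is the fitted concentration of half-maximal effect; plate controls were basal doxycycline-induced cells for no effect and cells given 10 µM MG132 for full effect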
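TMD8 ABC-DLBCL cells carrying doxycycline-inducible green luciferase fused to IkappaBalpha plus unfused red luciferase were exposed to compounds (up to 46 uM) for 4 hrs at 37C. Activity came from the overlap-corrected green/red luminescence ratio.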
SW480 rereplic – A quantitative high throughput screen for small molecules that induce DNA re-replication in SW480 colon adenocarcinoma cells; SW480 DNA re-replication, Hoechst DNA content imaging, 48 h; Potency, µM (series often up to 46.1 µM), for the others: at the highest dose re-replication activation, hits mostly activators; 340,000 tested, 1.8% active; AID 624297, 2012; note: potency is the fitted concentration of half-maximal effect; % of control where 0% means no effect; nearly all actives have a fitted effect of over 55% in size
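250 cells/well; 23 nL cpd via pin tool; 48 hr, 37 C, 5% CO2; Hoechst 40 min; imager read of total nuclear intensity, ex 405/em 500-530 nm.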
RORg inh – qHTS for inhibitors of ROR gamma transcriptional activity. Nuclear receptor ROR-gamma (Mus musculus), P51450. Drosophila S2 Gal4-RORgamma UAS-luciferase reporter, 20 h. Potency, µM (series often up to 53.6 µM), for the others: at the highest dose activity change, negative = inhibition, usual class: inhibitors. 310,000 tested, 5.4% active. AID 2551, 2010; note: potency is the fitted concentration of half-maximal effect; % is set by controls: 0 for no effect and ±100 for the full control effect; nearly all actives have a fitted effect of over 60% in size
Target sequence (P51450 whole entry, looked up, the tested form may be a part): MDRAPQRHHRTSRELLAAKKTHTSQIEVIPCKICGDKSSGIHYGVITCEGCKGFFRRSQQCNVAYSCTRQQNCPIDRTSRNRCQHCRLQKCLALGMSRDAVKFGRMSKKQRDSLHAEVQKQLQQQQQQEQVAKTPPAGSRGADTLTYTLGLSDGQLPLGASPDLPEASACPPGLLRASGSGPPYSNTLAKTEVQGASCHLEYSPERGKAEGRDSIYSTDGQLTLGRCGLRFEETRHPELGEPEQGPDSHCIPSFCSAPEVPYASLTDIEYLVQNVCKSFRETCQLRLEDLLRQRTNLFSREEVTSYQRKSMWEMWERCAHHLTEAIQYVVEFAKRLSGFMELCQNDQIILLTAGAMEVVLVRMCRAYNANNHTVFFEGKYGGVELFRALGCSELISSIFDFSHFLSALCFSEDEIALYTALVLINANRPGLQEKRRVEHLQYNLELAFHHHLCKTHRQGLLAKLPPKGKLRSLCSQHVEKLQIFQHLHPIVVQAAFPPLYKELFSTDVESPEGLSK
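A Gal4/UAS one-hybrid system in insect cells: metallothionein-promoter Gal4–ROR gamma fusion plus Photinus luciferase reporter. Copper sulfate 700 uM final, 20 hr ambient incubation, luminescent detection after 10 min with reagent.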
MCF10A rerep – A quantitative high throughput screen for small molecules that induce DNA re-replication in MCF 10a normal breast cells; MCF 10A DNA re-replication, Hoechst nuclear intensity, 48 h; 350,000 tested, 2.9% active; AID 624296, 2012; Potency, µM (titrated, usually from 46.1 µM), without a hit: top-dose activity, positive = re-replication, most hits filed as activators; note: potency is the fitted concentration of half-maximal effect; % of control where 0% means no effect; nearly all actives have a fitted effect of over 50% in size
Giardia killer – Small Molecules that selectively kill Giardia lamblia: qHTS. Giardia lamblia trophozoite viability. activity change, % at 7.66 µM, hits read low. 340,000 tested, 0.15% active. AID 540267, 2011; in the data active = activity change below about -80%; inconclusive = between about -30% and that limit;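 note: parasites exposed to compound for two days anaerobically before the ATP read; % is set by controls: 0 for no effect and ±100 for the full control effect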
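ATP-content bioluminescence gauges trophozoite survival. Cells (100/well) receive compound and incubate anaerobically for 48 hrs at 37 deg C; detection reagent follows for 15-30 min at room temperature.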
VP16 counter – VP16 counterscreen qHTS for inhibitors of ROR gamma transcriptional activity | Drosophila S2 Gal4-VP16 UAS-luciferase, luminescence, 20 h | Potency, µM (titrated, usually from 53.6 µM), for inactives: at the highest dose activity, negative = inhibition, actives largely listed as inhibitors | 310,000 tested, 3.5% active;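 note: Gal4-VP16 expression switched on by copper sulfate through the metallothionein promoter; potency is the fitted concentration of half-maximal effect; % is set by controls: 0 for no effect and ±100 for the full control effect; nearly all actives have a fitted effect of over 50% in size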
An asterisk follows results filed as active; [ ] = another dose, or the depositor's remark. Compounds with a hit are over-represented: about 8.3% of the library has one in this group of screens. Unless noted, calls come from the whole dose curve; as a rule, active = well fitted curve in the direction sought with a large enough effect; inconclusive = small, poorly fitted or top-dose-only effect, or another doubt; inactive = no such curve, though single readings can be large; an effect the other way counts as inactive or inconclusive.

How did CCCOc1ccc(CC(=O)NCc2ccco2)cc1OC do in these assays?
Chronic BCR inh: -3%; SW480 rereplic: 2%; RORg inh: 11µM*; MCF10A rerep: -3%; Giardia killer: 2; VP16 counter: 5%

What do the screens show for `COc1cccc(C2=CC(c3ccc(N(C)C)cc3)n3nnnc3N2)c1` (configuration not stated)?
Chronic BCR inh: -10%; SW480 rereplic: inconclusive; RORg inh: -38%; MCF10A rerep: 16µM*; Giardia killer: -2; VP16 counter: 4%

Results for Cn1c(=O)c(C(=O)NNC(=O)c2ccccc2Cl)c(O)c2ccccc21 ?
Chronic BCR inh: inconclusive; SW480 rereplic: inconclusive; RORg inh: 11µM*; MCF10A rerep: 21%; Giardia killer: 4; VP16 counter: inconclusive

What do the screens show for `CCn1nc2cc(C(=O)NCC34CC5CC(CC(C5)C3)C4)ccc2c1OC`?
Chronic BCR inh: 1%; SW480 rereplic: -23%; RORg inh: 7.1µM*; MCF10A rerep: -11%; Giardia killer: -19; VP16 counter: inconclusive

How did C=CCOc1c(Br)cc(CNn2cn[nH]c2=S)cc1OC do in these assays?
Chronic BCR inh: 0%; SW480 rereplic: 0%; RORg inh: 10µM*; MCF10A rerep: 9%; Giardia killer: 4; VP16 counter: -2%

Results for C=CCn1c(COc2cccc(C)c2)nnc1SCC(=O)NC(=O)NCc1ccco1 ?
Chronic BCR inh: -18%; SW480 rereplic: -1%; RORg inh: inconclusive; MCF10A rerep: 18µM*; Giardia killer: -6; VP16 counter: inconclusive

Results for CN(C)c1ccc(CNC(=O)CCS(=O)(=O)c2ccc3c(c2)n(C)c(=O)c(=O)n3C)cc1 ?
Chronic BCR inh: 8%; SW480 rereplic: -7%; RORg inh: -9%; MCF10A rerep: 0%; Giardia killer: -12; VP16 counter: 3%

How did O=C(Nc1nnc(C2CC2)s1)C1Cc2ccccc2CN1S(=O)(=O)c1ccccc1F (configuration not stated) do in these assays?
Chronic BCR inh: inconclusive; SW480 rereplic: inconclusive; RORg inh: 8.9µM*; MCF10A rerep: 8%; Giardia killer: -10; VP16 counter: inconclusive

Results for CCOc1ccc(N2CC(NC(=O)/C=C\c3ccc4c(c3)OCO4)CC2=O)cc1 (configuration not stated) ?
Chronic BCR inh: -10%

What do the screens show for `CNC(=O)[C@@]1(Cc2ccccc2)C=C[C@@H](C)N1C(C)=O`?
SW480 rereplic: 2%; RORg inh: -11%; MCF10A rerep: -1%; Giardia killer: -12; VP16 counter: 9%

What do the screens show for `O=S(=O)(Nc1ccc(Br)cc1)c1cccc(NS(=O)(=O)c2cccs2)c1`?
SW480 rereplic: -6%; MCF10A rerep: 7.3µM*; Giardia killer: 4

Results for CCC1CCCCN1Cc1ccc(OC)c(C)c1C (configuration not stated) ?
Chronic BCR inh: -2%; SW480 rereplic: 7%; RORg inh: 11µM*; MCF10A rerep: -6%; Giardia killer: -23; VP16 counter: 4%

What do the screens show for `COc1ccc2c(COC(=O)CCS(=O)(=O)c3ccc(C)cc3)cc(=O)oc2c1`?
Chronic BCR inh: 0%; SW480 rereplic: 4%; MCF10A rerep: inconclusive; Giardia killer: 4

Results for CCO[C@@H]1OC(C(=O)NCc2nc3ccccc3[nH]2)=C[C@H](C2CC2)[C@H]1CCCO ?
Chronic BCR inh: inconclusive; SW480 rereplic: inconclusive; RORg inh: -20%; MCF10A rerep: inconclusive; Giardia killer: -3; VP16 counter: -9%

What do the screens show for `Cc1ccc(CNC(=O)CO/N=C/c2ccc(C(C)(C)C)cc2)cc1`?
Chronic BCR inh: -5%; SW480 rereplic: 11%; RORg inh: -7%[10 µM]; MCF10A rerep: inconclusive; Giardia killer: 2; VP16 counter: 7.9µM*

What do the screens show for `NS(=O)(=O)c1ccc(NC(=O)COC(=O)C2CC(=O)N(Cc3ccccc3)C2)cc1` (configuration not stated)?
Chronic BCR inh: 0%; SW480 rereplic: -8%; RORg inh: 10%; MCF10A rerep: 2%; Giardia killer: -3; VP16 counter: -1%

What do the screens show for `COc1ccc(C(=O)Oc2cc(N)n(S(=O)(=O)c3ccc(C)cc3)n2)cc1`?
Chronic BCR inh: -1%; SW480 rereplic: -11%; RORg inh: 11%; MCF10A rerep: 0%; Giardia killer: -3; VP16 counter: -1%

Results for Cc1cn(C2CC(N=[N+]=[N-])C(CO)O2)c(=O)[nH]c1=O (configuration not stated) ?
RORg inh: 15%; VP16 counter: 6%

What do the screens show for `CC1CCCCN1S(=O)(=O)c1cccc2nonc12` (configuration not stated)?
Chronic BCR inh: 10%; SW480 rereplic: -18%; RORg inh: 9%; MCF10A rerep: 1%; Giardia killer: 6; VP16 counter: -7%

How did NC(=O)CC[C@H](NC(=O)c1ccc(F)cc1)C(=O)OCC(=O)NCc1ccc2c(c1)OCO2 do in these assays?
Chronic BCR inh: -1%; SW480 rereplic: -3%; MCF10A rerep: -2%; Giardia killer: -26

What do the screens show for `Cc1ccc(S(=O)(=O)NCc2ccc(C(=O)NC3CCC(O)CC3)cc2)cc1C` (configuration not stated)?
Chronic BCR inh: inconclusive; SW480 rereplic: 12%; MCF10A rerep: inconclusive; Giardia killer: -2

What do the screens show for `COC(=O)c1c(NC(=O)CCc2ccc(C)o2)sc(C)c1C`?
Chronic BCR inh: 4%; SW480 rereplic: -4%; RORg inh: inconclusive; MCF10A rerep: 19%; Giardia killer: 2; VP16 counter: 13µM*

Results for CC(C(=O)OCC(=O)c1cccc([N+](=O)[O-])c1)N1C(=O)C2C3CCC(C3)C2C1=O (configuration not stated) ?
Chronic BCR inh: -6%; SW480 rereplic: 13%; RORg inh: 3%; MCF10A rerep: -1%; Giardia killer: -1; VP16 counter: -4%

How did CCN(CC(=O)NCc1cccs1)C(=O)c1ccc(NS(=O)(=O)c2ccc(C(C)=O)cc2)cc1 do in these assays?
Chronic BCR inh: 6%; SW480 rereplic: 2%; MCF10A rerep: inconclusive; Giardia killer: 9

Results for CN(CC(=O)Nc1ccccc1C(F)(F)F)CC(=O)N1CCCCCC1 ?
Chronic BCR inh: inconclusive; SW480 rereplic: 1%; MCF10A rerep: 3%; Giardia killer: 2

How did CCCCCCCCCCCCCCCC(=O)Nc1ccn(C2OC(CO)C(O)C2O)c(=O)n1 (configuration not stated) do in these assays?
SW480 rereplic: 2.6µM*; MCF10A rerep: -6%; Giardia killer: 4

Source: PubChem BioAssay (National Center for Advancing Translational Sciences (NCATS))
